The nature of assay [1]: NCI Yeast Anticancer Drug Screen. Data for the rad50 strain (AID 155).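 Also: 0% = growth of vehicle-only cultures of the same strain.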 As to conditions: S. cerevisiae rad50 strain growth inhibition; at 50.0 µM; active compounds read high. An outline of the steps: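 DNA repair mutant yeast, compound exposure, growth read-out; inhibition is taken relative to vehicle.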
Assay [2] is described as follows: NCI Yeast Anticancer Drug Screen. Data for the mec2-1 strain (AID 157). As to conditions: S. cerevisiae mec2-1 strain, at 50.0 µM, active compounds read high. An outline of the steps:
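Yeast mec2-1 mutant treated with compound. Readout: growth inhibition vs vehicle controls.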

A short description of assay [3]: NCI Yeast Anticancer Drug Screen. Data for the sgs1 mgt1 strain (AID 161).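 Also: 0% = growth of cultures given vehicle only.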 As to conditions: S. cerevisiae sgs1 mgt1 strain, at 50.0 µM, active compounds read high. An outline of the steps:
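Mutant yeast exposed to compound; growth scored against vehicle-only wells.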

The nature of assay [4]: NCI Yeast Anticancer Drug Screen. Data for the cln2 rad14 strain (AID 165).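 Also: 0% = growth equal to vehicle treated cultures.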 As to conditions: S. cerevisiae cln2 rad14 strain, at 50.0 µM, active compounds read high. An outline of the steps:
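cln2 rad14 yeast strain; compound exposure; growth inhibition read vs vehicle controls.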

A short description of assay [5]: NCI Yeast Anticancer Drug Screen. Data for the bub3 strain (AID 167). As to conditions: S. cerevisiae bub3 mutant strain, at 50.0 µM, active compounds read high. A digest of the protocol: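 In this screen, a yeast mutant lacking normal mitotic checkpoint function is challenged with compound. Relative growth versus vehicle gives the inhibition value.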
Assay [6] can be described thus: NCI Yeast Anticancer Drug Screen. Data for the mlh1 rad18 strain (AID 175). The following applies: S. cerevisiae mlh1 rad18 strain growth inhibition; at 50.0 µM; active compounds read high. A digest of the protocol:
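Yeast w/ defined DNA-repair lesions; compound exposure; growth vs vehicle controls → % inhibition.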

About 79,000 compounds went through this panel and 15% of them were active in at least one assay; those are over-represented in the sample as a whole. A number with no mark means an inactive call. The source made the active and inactive calls. Rule as the data show it: active = growth inhibition above about 70%; inactive = the rest.

Turning to `CCOC(=O)NCC1(c2ccccc2)CCN(Cc2ccccc2)CC1`, the growth inhibition in assay [1] is -9.75%; in assay [2] it was -17.6%; in assay [3] it was -11.9%; in assay [4] it was 1.35%; in assay [5], -14.9%; in assay [6], -1.7%.

As for `CC(C)NC(=O)C1C2CCC(C2)C1C(=O)NC(C)C` (configuration not stated), the growth inhibition in assay [1] was 3.55%; in assay [2], -1%; in assay [3], 2.35%; in assay [4] it was -28.4%; in assay [5], -0.3%; in assay [6], -7.25%.

Consider `Cc1ccc(-c2cc(=O)c3cc(C)c(C)c(C(=O)O)c3o2)cc1N`, for which the growth inhibition was -8.6% in assay [1]; -3.55% in assay [2]; 11.9% in assay [3]; 6.1% in assay [4]; 14.2% in assay [5]; -7.4% in assay [6].

Take `COc1cccc(OC)c1OC(=O)/C=C\C(=O)Oc1c(OC)cccc1OC`: the growth inhibition is 29.9% in assay [1]; -8.65% in assay [2]; 18.8% in assay [3]; -3.75% in assay [4]; -2.05% in assay [5]; 20.8% in assay [6].

Consider `CC(=O)OCSc1ncnc2c1ncn2CN1CCOCC1`, for which the growth inhibition is 7.15% in assay [1]; 2.25% in assay [2]; -19.9% in assay [3]; 1.8% in assay [4]; -4.85% in assay [5]; 7.85% in assay [6].

As to `CCCCCCCCCCCCCCCCc1c(C)ncn(C)c1=O`, the growth inhibition in assay [1] is -13.9%; in assay [2], 2%; in assay [3], 5.4%; in assay [4] it was -8.15%; in assay [5], -9.2%; in assay [6] it was -49%.

Turning to `CC(NC(=O)OCC[P+](c1ccccc1)(c1ccccc1)c1ccccc1)C(=O)O` (configuration not stated), the growth inhibition in assay [1] is -14.2%; in assay [2], -4.35%; in assay [3], -11.6%; in assay [4], 3.45%; in assay [5] it was -27.1%; in assay [6], -55.2%.

As for `N#Cc1cccc(Nc2ccccc2SSc2ccccc2Nc2cccc(C#N)c2)c1`, the growth inhibition in assay [1] was 13.1%; in assay [2], 7.6%; in assay [3], 17.5%; in assay [4], -7.4%; in assay [5], 3.95%; in assay [6], 12.8%.

As for `Nc1nc2c(c(-c3ccc(F)cc3)n1)COC/C2=C\c1ccc(F)cc1`, the growth inhibition was 31.5% in assay [1]; 24% in assay [2]; 15.2% in assay [3]; 22.1% in assay [4]; 40.8% in assay [5]; 19.6% in assay [6].

For `CC(C)(C)C(=O)NO`, the growth inhibition is -12.6% in assay [1]; -12.1% in assay [2]; -13.6% in assay [3]; 6.8% in assay [4]; 4.5% in assay [5]; -0.3% in assay [6].

`C/C=C/Cc1ccccc1O`: the growth inhibition in assay [1] is 7.1%; in assay [2], -3.4%; in assay [3], -5.05%; in assay [4] it was -6.4%; in assay [5], -9.2%; in assay [6], -1.1%.

Take `COc1cc(C2c3cc4c(c(OS(=O)(=O)O)c3CC3COC(=O)C32)OCO4)cc(OC)c1OC` (configuration not stated): the growth inhibition in assay [1] is 6.3%; in assay [2], 3.5%; in assay [3] it was -18.9%; in assay [4], -14.4%; in assay [5], 15%; in assay [6], 7.4%.

On to `CCOC(=O)C1=C(Nc2ccc(Cl)cc2Cl)OCC1=O`, for which the growth inhibition is -12.3% in assay [1]; -5.85% in assay [2]; -0.35% in assay [3]; -13.9% in assay [4]; -58.5% in assay [5]; 10.2% in assay [6].

Consider `CC(=O)Oc1ccc2ccccc2c1CS(=O)(=O)O`, for which the growth inhibition is 5.6% in assay [1]; 6.05% in assay [2]; 10.9% in assay [3]; 4.35% in assay [4]; 3.35% in assay [5]; 10.4% in assay [6].

As for `O=S1OC(c2ccccc2)(c2ccccc2)C(c2ccccc2)(c2ccccc2)O1`, the growth inhibition in assay [1] was -29.9%; in assay [2] it was -16.6%; in assay [3], 2.2%; in assay [4] it was 11.6%; in assay [5], -13.2%; in assay [6], -17.4%.

`O=C(Nc1ccc(Cl)cc1)Nc1nnc2nc(CC(=O)c3cccc([N+](=O)[O-])c3Cl)c(=O)[nH]n12`: the growth inhibition is -9.45% in assay [1]; 11.4% in assay [2]; 2.95% in assay [3]; -0.4% in assay [4]; 5.6% in assay [5]; 9.55% in assay [6].

Regarding `Cc1c(C)c2c(c(C)c1Cl)CC2(Cl)Cl`, the growth inhibition in assay [1] was 3.6%; in assay [2], 4%; in assay [3] it was -9.15%; in assay [4], -41.8%; in assay [5] it was -5.55%; in assay [6], -9.5%.

With `COc1ccc(-c2cc(-c3ccccc3)n(C3OCC(OC(C)=O)C(OC(C)=O)C3OC(C)=O)c(=S)c2C#N)cc1` (configuration not stated), the growth inhibition in assay [1] is 12.1%; in assay [2], 18.9%; in assay [3] it was -12.7%; in assay [4], 4.55%; in assay [5] it was -3.6%; in assay [6] it was 32.4%.

Consider `COc1ccc(-c2cc(-c3ccccc3)n[nH]2)cc1`, for which the growth inhibition in assay [1] was 24%; in assay [2], 27.7%; in assay [3], 43.8%; in assay [4], -13.9%; in assay [5] it was 47.9%; in assay [6], 33.4%.

As to `O=C(O)c1cc(=O)c2cc3c(cc2o1)OCc1ccccc1-3`, the growth inhibition in assay [1] is 13.8%; in assay [2], -6.15%; in assay [3], 2.1%; in assay [4], 19.4%; in assay [5] it was -6.5%; in assay [6], 3.55%.

`COC(=O)C1=C(C)NC(C)=C(C(=O)OC)C1c1cccc(NO)c1`: the growth inhibition in assay [1] is 9.6%; in assay [2], 16.4%; in assay [3] it was 47.4%; in assay [4], 24%; in assay [5], 43.3%; in assay [6] it was 2.85%.

With `Clc1cc(Cl)cc(C=NC23CC4CC(CC(C4)C2)C3)c1`, the growth inhibition in assay [1] is -13.8%; in assay [2], -31.2%; in assay [3] it was -40.5%; in assay [4], -20%; in assay [5], -24.4%; in assay [6], -11%.

Turning to `O=C(C(c1ccccc1)c1ccccc1)N(CCO)c1ccccc1`, the growth inhibition in assay [1] was -12%; in assay [2], -28.6%; in assay [3], -4.2%; in assay [4], -9.5%; in assay [5] it was -4.6%; in assay [6] it was -0.65%.

Regarding `O=C(O)CS(=O)(=O)CC(=O)O`, the growth inhibition was -10.3% in assay [1]; -11.4% in assay [2]; -10.2% in assay [3]; -6.65% in assay [4]; -23.4% in assay [5]; -12.1% in assay [6].

On to `CC(C)C(C(N)=O)C(C)(C)C` (configuration not stated), for which the growth inhibition in assay [1] is 1.1%; in assay [2] it was 4.2%; in assay [3] it was 14.9%; in assay [4], 8.6%; in assay [5], -7.5%; in assay [6], -9.55%.

On to `COC(=O)CC1(O)C=C(C)C(=O)c2ccccc21` (configuration not stated), for which the growth inhibition in assay [1] is 4.9%; in assay [2], -5.7%; in assay [3] it was -19.2%; in assay [4] it was -19%; in assay [5] it was 25.2%; in assay [6], -11.2%.

For `COc1ccc(Cc2ccc3c(c2)OCO3)cc1C`, the growth inhibition in assay [1] was -12.1%; in assay [2], -14.2%; in assay [3] it was 9.7%; in assay [4], -9.55%; in assay [5], 6.45%; in assay [6] it was -3.95%.

With `C=C[C@]1(C)CC(=O)C(C(C)C=O)[C@]12C(=O)Oc1cccc(C)c1C2=O` (some centres not stated), the growth inhibition is 63.9% in assay [1]; 85.5% (active) in assay [2]; 79% (active) in assay [3]; 58.1% in assay [4]; 71.8% (active) in assay [5]; 86.7% (active) in assay [6].

Take `O=C(NCCCl)Oc1cccn(C(=O)NCCCl)c1=O`: the growth inhibition in assay [1] is 7.15%; in assay [2], 9.7%; in assay [3] it was -2.55%; in assay [4], 9.1%; in assay [5] it was 0.65%; in assay [6], -0.8%.

For `CC(=O)Nc1cc(Cl)cc2[nH]c(C)nc12`, the growth inhibition is 17.1% in assay [1]; -3% in assay [2]; -0.6% in assay [3]; -0.25% in assay [4]; 12.8% in assay [5]; 37.4% in assay [6].

In the case of `NC(CS)=NCCc1nc2ccccc2[nH]1`, the growth inhibition in assay [1] is 12.6%; in assay [2], 9.95%; in assay [3], -0.2%; in assay [4], -2.85%; in assay [5], 7.6%; in assay [6], 4.3%.

Regarding `CSc1ccc2c(c1)Cc1cc(N)ccc1-2`, the growth inhibition in assay [1] was 3.9%; in assay [2] it was 10.6%; in assay [3], 12.1%; in assay [4], 3.4%; in assay [5] it was -26.7%; in assay [6], 10.8%.

Take `CCOc1ccc2nc(NC(=O)C(=O)C(C#N)CC(C)(C)C=O)sc2c1` (configuration not stated): the growth inhibition in assay [1] is -13.8%; in assay [2] it was -22.8%; in assay [3] it was -17.6%; in assay [4] it was 7.7%; in assay [5] it was -12.6%; in assay [6] it was -28.1%.

For the compound `CC(O)c1ccc(C(O)/C(=N\NC(=O)c2ccncc2)c2nc3ccc([N+](=O)[O-])cc3[nH]c2=O)cc1` (configuration not stated), the growth inhibition in assay [1] was -5.95%; in assay [2], -10.2%; in assay [3] it was 15.2%; in assay [4] it was -60.7%; in assay [5], -5.1%; in assay [6], -2.25%.

With `Oc1ccccc1C=Nc1ccc2c(ccc3c4ccccc4ccc23)c1`, the growth inhibition in assay [1] is 51.8%; in assay [2], 39.8%; in assay [3], 28%; in assay [4], -6.65%; in assay [5] it was 48.1%; in assay [6] it was 39.8%.

Take `CCCCCCCCCCCCCCCCCC(N)=O`: the growth inhibition in assay [1] was 5.2%; in assay [2], -14.2%; in assay [3], 3.35%; in assay [4], -15.7%; in assay [5] it was -2.5%; in assay [6], 25.4%.

Consider `COc1cc(NCCN2CCOCC2)c([N+](=O)[O-])cc1OC`, for which the growth inhibition in assay [1] was 22.3%; in assay [2] it was 12.1%; in assay [3], 8.25%; in assay [4] it was 2.6%; in assay [5] it was -0.65%; in assay [6], 8.15%.
